According to PubChem BioAssay (NCATS):
Results filed as inconclusive are left out. Active and inactive are the calls of the source. Calls follow the shape of the dose curve; as a rule, active = well fitted curve in the direction sought with a large enough effect; inconclusive = small, poorly fitted or top-dose-only effect, or another doubt; inactive = no such curve, though single readings can be large; an effect the other way counts as inactive or inconclusive.

How the values were obtained:
[1] = qHTS of pediatric cancer cell lines to identify multiple opportunities for drug repurposing: Primary screen for SJ-GBM2 cells (AID 1347091); also: potency is read from the fitted curve at half-maximal effect
Outline: (§1)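 Viability measured as metabolically active cells via CellTiter-Glo luminescence following 48 hours of compound exposure, 11-point dilutions in confirmatory testing. 500-1,000 cells/well plated 5 hours before dosing; controls were DMSO and 2.3 µM bortezomib.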

[2] = qHTS of pediatric cancer cell lines to identify multiple opportunities for drug repurposing: Primary screen for NB-EBc1 cells (AID 1347095); also: potency is read from the fitted curve at half-maximal effect
Outline: (§2)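 ATP-based luminescence (CellTiter-Glo) quantifies viability after a 48-hour exposure. Compounds are dosed across 8 or 11 final concentrations; DMSO and 2.3 µM bortezomib serve as controls.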

[3] = qHTS of pediatric cancer cell lines to identify multiple opportunities for drug repurposing: Primary screen for Saos-2 cells (AID 1347097); also: nearly all actives have a fitted effect of over 40% in size; also: potency is read from the fitted curve at half-maximal effect
Outline: as §2

[4] = qHTS of pediatric cancer cell lines to identify multiple opportunities for drug repurposing: Primary screen for SK-N-SH cells (AID 1347098); also: nearly all actives have a fitted effect of over 65% in size; also: potency is read from the fitted curve at half-maximal effect
Outline: (§3)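 Cells (500-1,000/well) rested 5 h, then received compounds for 48 h; metabolically active cells were measured by CellTiter-Glo luminescence. Final concentrations spanned up to 46 µM (MIPE, 11-point) or 0.59 nM-46 µM (NPC, 8-point) in primary screens, 11-point in follow-ups.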

[5] = qHTS of pediatric cancer cell lines to identify multiple opportunities for drug repurposing: Primary screen for LAN-5 cells (AID 1347100); also: potency is read from the fitted curve at half-maximal effect
Outline: (§4)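 Viability after 48 h compound treatment at 37C, 500-1,000 cells/well, read as ATP luminescence with CellTiter-Glo. Primary screens used 11-point (MIPE, 0.78 nM-46 µM) or 8-point (NPC, 0.59 nM-46 µM) final concentrations; follow-up screens used 11-point dilutions.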

[6] = qHTS of pediatric cancer cell lines to identify multiple opportunities for drug repurposing: Primary screen for BT-12 cells (AID 1347101); also: nearly all actives have a fitted effect of over 25% in size; also: potency is read from the fitted curve at half-maximal effect
Outline: as §3

[7] = qHTS of pediatric cancer cell lines to identify multiple opportunities for drug repurposing: Primary screen for Rh18 cells (AID 1347102); also: nearly all actives have a fitted effect of over 65% in size; also: potency is read from the fitted curve at half-maximal effect
Outline: as §4

[8] = qHTS of pediatric cancer cell lines to identify multiple opportunities for drug repurposing: Primary screen for DAOY cells (AID 1347090); also: nearly all actives have a fitted effect of over 55% in size; also: potency is read from the fitted curve at half-maximal effect
Outline: as §1

[9] = qHTS of pediatric cancer cell lines to identify multiple opportunities for drug repurposing: Primary screen for A673 cells (AID 1347092); also: nearly all actives have a fitted effect of over 45% in size; also: potency is read from the fitted curve at half-maximal effect
Outline: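 A673 cells (500-1,000 cells/well in growth media) were pre-incubated 5 h at 37 degrees C, then exposed to compounds for 48 h. Viability was read as CellTiter-Glo luminescence; concentration-response curves came directly from the primary screen.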

[10] = qHTS of pediatric cancer cell lines to identify multiple opportunities for drug repurposing: Primary screen for U-2 OS cells (AID 1347096); also: nearly all actives have a fitted effect of over 50% in size; also: potency is read from the fitted curve at half-maximal effect
Outline: as §4

[11] = qHTS of pediatric cancer cell lines to identify multiple opportunities for drug repurposing: Primary screen for NB1643 cells (AID 1347099); also: nearly all actives have a fitted effect of over 50% in size; also: potency is read from the fitted curve at half-maximal effect
Outline: as §2

[12] = qHTS of pediatric cancer cell lines to identify multiple opportunities for drug repurposing: Primary screen for TC32 cells (AID 1347089); also: nearly all actives have a fitted effect of over 60% in size
Outline: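 Luminescent CellTiter-Glo read-out of metabolically active TC32 cells after 48 h compound exposure. Primary: MIPE 11-point, 0.78 nM–46 µM; NPC 8-point, 0.59 nM–46 µM. Confirmatory: 11-point dilutions.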

[13] = qHTS of pediatric cancer cell lines to identify multiple opportunities for drug repurposing: Primary screen for BT-37 cells (AID 1347094); also: potency is read from the fitted curve at half-maximal effect
Outline: as §2

[14] = qHTS of pediatric cancer cell lines to identify multiple opportunities for drug repurposing: Primary screen for SK-N-MC cells (AID 1347093); also: potency is read from the fitted curve at half-maximal effect
Outline: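 Metabolically active cells were quantified by ATP-dependent luminescence (CellTiter-Glo, 15 min at room temperature) following 48 h treatment. Cells had been plated at 500-1,000 per well and settled for 5 h beforehand.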

COC(=O)N[C@H](C(=O)N1CCC[C@@H]1c1ncc(-c2ccc(-c3ccc(-c4cnc([C@@H]5CCCN5C(=O)[C@@H](NC(=O)OC)C(C)C)[nH]4)cc3)cc2)[nH]1)C(C)C
Potency [1]: 23.5 µM (active) | Potency [2]: 26.4 µM (active) | Potency [3]: 18.7 µM (active) | Potency [4]: inactive | Potency [5]: 26.4 µM (active) | Potency [6]: 34.3 µM (active) | Potency [7]: 23.5 µM (active)

NC(=O)c1cccc2[nH]c(-c3ccc([C@H]4CCCN4)cc3F)nc12
Potency [8]: inactive | Potency [1]: inactive | Potency [9]: 11.8 µM (active) | Potency [10]: inactive | Potency [6]: inactive | Potency [7]: inactive

NC(=O)c1ccc2nc(-c3ccc(Oc4ccc(Cl)cc4)cc3)[nH]c2c1
Potency [1]: inactive | Potency [10]: inactive | Potency [3]: inactive | Potency [4]: inactive | Potency [11]: inactive | Potency [6]: 2.43 µM (active) | Potency [7]: inactive

COc1ccc2c3c1OC1C[C@@H](O)C=C[C@@]31CCN(C)C2 (stereo not given in full)
Potency [12]: inactive | Potency [13]: inactive | Potency [10]: inactive | Potency [5]: inactive | Potency [6]: inactive | Potency [7]: inactive

COc1cc(N2CCC(N3CCN(C)CC3)CC2)ccc1Nc1ncnc(Nc2ccccc2S(=O)(=O)C(C)C)n1
Potency [8]: inactive | Potency [9]: 9.35 µM (active) | Potency [13]: 15.3 µM (active) | Potency [10]: inactive | Potency [3]: inactive | Potency [4]: 27.1 µM (active)

CC(=O)Nc1ccc([C@H](C)C(=O)Nc2ncc(C(C)C)s2)cc1
Potency [8]: 1.48 µM (active) | Potency [1]: 0.743 µM (active) | Potency [9]: 0.743 µM (active) | Potency [14]: 0.332 µM (active) | Potency [13]: 4.32 µM (active) | Potency [2]: 2.35 µM (active) | Potency [3]: 4.18 µM (active) | Potency [4]: 4.82 µM (active) | Potency [11]: 1.18 µM (active) | Potency [6]: 1.22 µM (active) | Potency [7]: 7.43 µM (active)

CCCCCCCCCCCC1=C(O)C(=O)C=C(O)C1=O
Potency [8]: 0.935 µM (active) | Potency [1]: 0.0332 µM (active) | Potency [14]: 0.0935 µM (active) | Potency [13]: 0.0243 µM (active) | Potency [2]: 0.469 µM (active) | Potency [10]: inactive | Potency [3]: 0.0372 µM (active) | Potency [5]: 0.0166 µM (active) | Potency [6]: 0.0432 µM (active) | Potency [7]: inactive

O=C(NCc1ccccc1)c1csc(Nc2ccncn2)n1
Potency [12]: inactive | Potency [9]: 23.5 µM (active) | Potency [14]: 20.9 µM (active) | Potency [2]: 14.8 µM (active) | Potency [3]: 11.8 µM (active) | Potency [11]: 13.2 µM (active) | Potency [5]: 13.2 µM (active) | Potency [7]: 23.5 µM (active)

Cc1c(NC(=O)c2ccc(C(C)(C)C)cc2)cccc1-c1cn(C)c(=O)c(Nc2ccc(C(=O)N3CCOCC3)cc2)n1
Potency [12]: inactive | Potency [9]: 9.35 µM (active) | Potency [14]: 18.7 µM (active) | Potency [2]: 18.7 µM (active) | Potency [3]: 18.7 µM (active)

CCS(=O)(=O)N1CC(CC#N)(n2cc(-c3ncnc4[nH]ccc34)cn2)C1
Potency [12]: inactive | Potency [9]: 14.8 µM (active) | Potency [10]: inactive | Potency [3]: inactive | Potency [4]: 13.6 µM (active) | Potency [11]: 11.8 µM (active) | Potency [5]: 20.9 µM (active)

O=c1c(-c2ccc(O)cc2)coc2cc(OC3O[C@H](CO)[C@H](O)[C@H](O)[C@H]3O)cc(O)c12 (stereo not given in full)
Potency [8]: 3.72 µM (active) | Potency [1]: inactive | Potency [9]: 2.96 µM (active) | Potency [14]: 2.96 µM (active) | Potency [13]: 21.7 µM (active) | Potency [2]: 18.7 µM (active) | Potency [10]: inactive | Potency [3]: inactive | Potency [4]: 9.61 µM (active)

O=C(Nc1cccc(Br)c1)c1cccc(S(=O)(=O)N2CCCCCC2)c1
Potency [12]: inactive | Potency [10]: inactive | Potency [3]: 16.6 µM (active)

Cc1nc(N)sc1-c1ccnc(Nc2ccc(N3CCOCC3)cc2)n1
Potency [1]: 2.35 µM (active) | Potency [9]: 9.35 µM (active) | Potency [14]: 1.05 µM (active) | Potency [13]: 24.3 µM (active) | Potency [2]: 23.5 µM (active) | Potency [10]: 18.7 µM (active) | Potency [3]: 11.8 µM (active) | Potency [4]: 6.81 µM (active) | Potency [11]: 9.35 µM (active) | Potency [5]: 0.332 µM (active) | Potency [6]: 24.3 µM (active) | Potency [7]: 16.6 µM (active)

COC(=O)C1=CO[C@@H](O)[C@@H]2C(CO)=CC[C@@H]12
Potency [12]: inactive | Potency [9]: inactive | Potency [14]: 29.6 µM (active) | Potency [13]: inactive | Potency [10]: inactive | Potency [5]: 20.9 µM (active)

CC[C@H]1OC(=O)[C@H](C)[C@@H](O[C@H]2C[C@@](C)(OC)[C@@H](O)[C@H](C)O2)[C@H](C)[C@@H](O[C@@H]2O[C@H](C)C[C@H](N(C)C)[C@@H]2O)[C@](C)(O)C[C@@H](C)CN(C)[C@H](C)[C@@H](O)[C@]1(C)O
Potency [8]: inactive | Potency [1]: inactive | Potency [9]: inactive | Potency [14]: inactive | Potency [10]: inactive | Potency [11]: inactive | Potency [6]: inactive | Potency [7]: inactive

C[N+](C)(C)CC(=O)O
Potency [8]: inactive | Potency [1]: inactive | Potency [9]: inactive | Potency [14]: 16.6 µM (active) | Potency [2]: inactive | Potency [10]: inactive | Potency [4]: inactive | Potency [11]: inactive | Potency [5]: inactive | Potency [7]: inactive

Cc1ccc(Nc2cc(-c3cccc(N4C(=O)c5ccccc5C4=O)c3)ncn2)cc1NS(C)(=O)=O
Potency [1]: inactive | Potency [9]: 18.7 µM (active) | Potency [10]: inactive | Potency [3]: 33.2 µM (active) | Potency [5]: 23.5 µM (active) | Potency [7]: inactive

COC[C@@H](c1ccc(C(F)(F)F)cc1)N1CCN(C2(C)CCN(C(=O)c3c(C)ncnc3C)CC2)C[C@H]1C
Potency [12]: inactive | Potency [14]: 3.32 µM (active) | Potency [2]: inactive | Potency [10]: inactive | Potency [3]: inactive | Potency [4]: 5.41 µM (active) | Potency [11]: 18.7 µM (active) | Potency [6]: inactive | Potency [7]: inactive

C=CCc1ccc(O)c(-c2ccc(O)c(CC=C)c2)c1
Potency [12]: inactive | Potency [9]: 23.5 µM (active) | Potency [14]: 23.5 µM (active) | Potency [2]: inactive | Potency [10]: inactive | Potency [11]: inactive | Potency [7]: inactive

O=C1C(Cl)=C(NCCN2CCOCC2)C(=O)c2ncccc21
Potency [8]: 11.8 µM (active) | Potency [1]: 6.62 µM (active) | Potency [9]: 1.87 µM (active) | Potency [14]: 7.43 µM (active) | Potency [13]: 3.43 µM (active) | Potency [10]: 5.9 µM (active) | Potency [3]: 2.35 µM (active) | Potency [4]: 7.64 µM (active) | Potency [11]: 9.35 µM (active) | Potency [5]: 8.33 µM (active) | Potency [6]: 3.43 µM (active) | Potency [7]: 2.35 µM (active)
